Screens: PubChem, National Center for Advancing Translational Sciences (NCATS)
FMDV RLuc – antivirals against foot and mouth disease virus replicon; Potency, µM (titrated, usually from 57.5 µM), inactives show top-dose activity change, negative = inhibition, usual class: inhibitors; FMDV replicon cells, Renilla luciferase signal; AID 1745857; hit rate 0.32% among 120,000; further: nearly all actives have a fitted effect of over 55% in size
FMDV antiviral – FMDV antiviral activity by firefly signal. FMDV antiviral cell assay, firefly luciferase signal. Potency, µM (titrated, usually from 57.5 µM), without a hit: at the top dose activity change, negative = inhibition, most hits filed as inhibitors. hit rate 0.23% among 120,000. AID 1745856; further: nearly all actives have a fitted effect of over 60% in size
Starred values were filed as active, the others as inactive; ? = inconclusive; [ ] = remark or other dose. The list is not random: actives were taken first. Their share in the collection is about 0.45%. The call rests on the fitted dose curve. On the % scale 0 is the no-effect control and ±100 the full control effect; potency means the concentration at half of the fitted maximal effect.

SMILES	FMDV RLuc	FMDV antiviral
CCC[N+]1(CC#CCC(c2ccccc2)c2ccccc2)CCCCC1	3.98µM*	?
Cc1cccc(Cn2c(NCCO)nc3c2c(=O)n(C)c(=O)n3C)c1	11.2µM*	?
CC(C)CCNc1nc2ccccc2nc1C(C#N)S(=O)(=O)c1ccc(F)cc1 (stereo not drawn)	-22.6%	?
COc1ccc(Cc2nc(C)c(-c3ccccc3)s2)cc1OC	10µM*	?
O=[N+]([O-])c1ccc(/C=C/c2ccccc2)cc1	8.0%	31.3%
CC(OC(=O)c1nn(C)c(=O)c2ccccc12)C(=O)N(Cc1ccccc1)Cc1ccccc1 (stereo not drawn)	49.0%	27.1%
CC(=O)N1CCCc2ccc(NC(=O)c3ccc(C(F)(F)F)cc3)cc21	0.7%	3.16µM*
Cn1c(=O)c2c(nc(NCCc3ccccc3)n2Cc2cccc(Br)c2)n(C)c1=O	-11.7%	40.5%
CC(C)COC(=O)C(C#N)c1nc2ccccc2nc1Cl (stereo not drawn)	2.9%	13.2%
O=[N+]([O-])c1ccccc1/C=N/Nc1ccc(S(=O)(=O)Nc2ccc(Cl)cc2)cc1[N+](=O)[O-]	181.0%	-11.2%
CCCCCS(=O)(=O)c1oc(-c2cccs2)nc1S(=O)(=O)c1ccc(C)cc1	-12.4%	-10.2%
C(#CCN1CCN(CC#CCOCCOCc2ccccc2)CC1)COCCOCc1ccccc1	5.01µM*	4.47µM*
CCOc1ccc(C(=O)Nc2ccc3c(c2)N(C(C)=O)CCC3)cc1OCC	3.7%	?
Cc1nccc(CNC(=O)c2ccc3ncsc3c2)n1	1.6%	1.7%
CC(=O)Nc1ccc2oc(-c3cccc4c(Cl)cccc34)nc2c1	11.4%	?
O=C(Nc1ccc2ccccc2n1)c1ccc(S(=O)(=O)N2CCCCC2)cc1	31.6µM*	?
Cn1c(=O)c2c(nc(NCCO)n2Cc2ccccc2F)n(C)c1=O	12.6µM*	12.6µM*
CCNc1nc2c(c(=O)n(C)c(=O)n2C)n1CC(O)COc1ccccc1 (stereo not drawn)	-11.4%	-1.3%
CC(C)=CCC/C(C)=C/COc1ccc2c(=O)c(-c3ccccc3)c(C)oc2c1	12.3%	7.0%
O=C(c1cccs1)c1cn(CCOc2ccccc2F)c2ccccc12	7.1%	21.3%
O=[N+]([O-])c1ccccc1/C=N/Nc1ccc(S(=O)(=O)Nc2cccc(Cl)c2)cc1[N+](=O)[O-]	-77.1%	11.2µM*
CCOc1cc(Br)c(/C=C2/NC(=O)NC2=O)cc1OC	?	2.82µM*
N#CC1(NC(=O)CSCc2ccc(Cl)cc2)CCCCCC1	56.4%	24.0%
COCCCNC(=O)c1cc(Nc2cc(C)cc(C)c2)nc2ccccc12	6.0%	79.5%
COP(=O)(OC)c1nc(Cc2cccc3ccccc23)oc1NCc1ccc2c(c1)OCO2	25.0%	20.2%
SMILES	FMDV RLuc	FMDV antiviral
COc1cccc(C(=O)Nc2ccc(O)c(-c3nc4ccccc4o3)c2)c1	-13.6%	-8.8%
O=C(Nc1nc(-c2cccc3ccccc23)cs1)c1cccs1	?	12.6µM*
CC(=O)c1c(C)[nH]c(C(=O)C(C)OC(=O)c2ccc(F)cc2Cl)c1C (stereo not drawn)	8.91µM*	20µM*
COC(=O)c1ccc(COc2ccc3c(=O)c(-c4ccccc4OC)c(C)oc3c2)cc1	-35.2%	1µM*
COC(=O)C1(NC(=O)COc2cc(Cl)ccc2Cl)CCCCCC1	5.01µM*	?
CC[C@@H](C)[C@@H](NC(C)=O)C(=O)O	-0.6%	2.6%
O=C(Nc1nc(-c2ccc(Br)s2)cs1)C1CC1	11.0%	0.0%
C=CCCc1ccc(-c2ccc(OCCCCCCCCCC)c(F)c2)nc1	-7.3%	5.8%
COc1ccccc1NC(=O)CSc1nc2ccsc2c(=O)n1C	22.4µM*	22.4µM*
Cc1nc2ccccc2c(=O)n1-c1ccc(NC(=O)c2cccc([N+](=O)[O-])c2)cc1	-21.6%	7.0%
O=C1CN=C(c2ccccc2Cl)c2cc(Cl)ccc2N1Cc1cccc(Cl)c1	31.6µM*	25.1µM*
COc1ccc(OC)c(NC(=O)c2ccc(-c3nc(COc4ccccc4)c(C)o3)cc2)c1	16.9%	0.0%
COC(=O)c1ccc(NC(=O)c2nc3ccccc3nc2N2CCCCC2)cc1	2.9%	7.9%
COc1ccc(C)cc1NC(=O)Cn1c(=O)oc2cc(S(=O)(=O)N3CCCCC3)ccc21	12.8%	11.4%
OCCOc1ccc(CNCCc2c[nH]c3ccccc23)cc1	-15.3%	-13.6%
O=C(CCl)c1c[nH]c2ccccc12	-6.1%	13.6%
Cc1ccc(C(=O)c2ccccc2C(=O)OCc2ccc(C#N)cc2)cc1	15.7%	8.5%
C/C(CC(=O)Nc1ccc(Cl)cc1)=N\NC(=O)c1cccnc1	24.0%	62.4%
CCCCCCCc1ccc(/C=C/c2ccc(OCCCC)cc2)nc1	-17.9%[1.06 µM]	9.2%
CC(C)c1cnc2c(c1SCC(=O)c1ccc(Cl)cc1)c(=O)n(C)c(=O)n2C	25.1µM*	28.6%
